Screens deposited in PubChem BioAssay by several laboratories.
Most compounds without a hit are left out; they make up all but 4.2% or so of the library.
tim10-1 inh: inhibits growth of tim10-1 mutant yeast. S. cerevisiae tim10-1 ts strain growth, BacTiter-Glo, 24 h. inhibition, % at 20 µM. 2.2% of 330,000 active. AID 463190;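 active = inhibition of at least 40%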;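 note: mutant grown at 25 °C; 0% = DMSO wells with yeast and 100% = wells holding no yeast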
NALP1 yeast inh: inhibitors of NALP1 inflammasome in yeast | AID 2071 | S. cerevisiae NALP1/ASC/caspase-1 growth, X-gal OD620, 72 h | 0.61% of 280,000 active | inhibition, % at 10 µM; in the data active = inhibition mostly above about 24%, no sharp cut-off; inactive = mostly below about 32%
tim23-1 inh: tim23-1 yeast growth inhibition; S. cerevisiae tim23-1 growth, BacTiter-Glo luminescence, 24 h; inhibition, % at 20 µM; 1.3% of 330,000 active; AID 463212;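 active = growth inhibition of the mutant yeast at or above 50%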;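 note: temperature-sensitive mutant grown at 25 °C; plate controls were DMSO-treated mutant yeast for no effect and medium wells lacking yeast for full effect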
NALP3 yeast inh: NALP3 inhibition in yeast | inhibition, % at 10 µM | 0.39% of 330,000 active | Yeast reconstituted NLRP3/ASC/caspase-1, beta-gal luminescence, 24 h;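 active = inhibition of 50% or more; inactive = inhibition below 50%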;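 note: plate controls were induced DMSO wells for no effect and uninduced yeast grown without galactose for full effect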
TIM10 inh: inhibits growth of TIM10 yeast strain; S. cerevisiae TIM10 strain growth, BacTiter-Glo luminescence, 24 h; inhibition, % at 10 µM; 1.4% of 330,000 active; AID 463195;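 active = inhibition of 40% or more at the single tested concentration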;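 note: wild-type TIM10 isogenic control strain grown at permissive 25 °C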
PfHsp90 set2: inhibits growth of yeast expressing Plasmodium falciparum Hsp90 | S. cerevisiae expressing PfHsp90, BacTiter-Glo ATP, 48 h; yeast lacking PDR1 and PDR3 efflux regulators | inhibition, % at 9.4 µM | 0.32% of 310,000 active;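 active = every replicate shows inhibition above about 80%, whatever the replicate mean, limit read from the data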;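 note: 0% = DMSO neutral controls and 100% = 20 µM radicicol positive controls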
tim23-1 conf: confirmation of tim23-1 mutant yeast growth inhibitors; inhibition, % at 20 µM; 83% of 4,400 active; S. cerevisiae tim23-1 growth, BacTiter-Glo luminescence, 24 h; AID 463218; shares compounds with tim23-1 inh;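 active = inhibition above about 39% in either of two replicate wells at 20 µM, limit read from the data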;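 note: temperature-sensitive tim23-1 mutant grown at 25 °C; 0% = DMSO wells with yeast and 100% = medium wells without yeast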
The depositor's hits bear a star; . = no result given.

SMILES	tim10-1 inh	NALP1 yeast inh	tim23-1 inh	NALP3 yeast inh	TIM10 inh	PfHsp90 set2	tim23-1 conf
O=[N+]([O-])c1ccc(N/N=C/c2cccc(O)c2)cc1	38.6	8.8	83.3*	15.6	6.4	29.4	39.6*
O=C(Nc1ccccc1Cl)C1C2CCC3C(CCC21)C3(Cl)Cl (stereo not given)	16.9	32.8	9.3	13.5	2.4	2.1	.
Cn1ccnc1C(=O)c1cc(SCC(=O)N2CCOCC2)nc2ccccc12	4.3	-25.8	8.8	-14.4	-9.3	20.4	.
O=C(CCC(=O)Nc1nnc(C2CCCCC2)s1)NCc1ccc(F)cc1	2.9	8.0	10.1	13.4	10.9	-18.1	.
O=C(Nc1cccc(Br)c1)C1CCCC1	8.4	.	64.5*	40.6	32.9	.	62.5*
CC1(C)Cc2cccc(C(=O)Nc3ccc(F)cc3F)c2O1	15.5	5.2	27.7	-30.8	3.0	13.0	.
O=C(Cn1nc(Cl)nc1Cl)c1ccc2c(c1)OCCO2	26.0	-12.5	54.6*	5.8	16.1	28.5	38.2
CC1CCCC(NS(=O)(=O)c2cc(Br)cnc2N)C1C (stereo not given)	38.2	29.4	55.0*	9.2	28.4	-2.9	45.4*
COc1ccc(C(=O)COC(=O)c2cncc(Br)c2)cc1	-14.8	.	64.9*	8.4	14.8	-10.3	75.1*
CCC1CCc2sc(C(=O)N(C)CC(=O)Nc3cccc(OC)c3)cc2C1 (stereo not given)	18.7	.	51.1*	26.7	11.9	-30.2	41.0*
COc1ccc2c(c1)-c1nc(NC(=O)c3cccs3)sc1CC2	38.2	15.5	53.4*	40.8	29.6	-7.7	48.5*
CC(=O)NC(Cc1ccccc1C)C(=O)NC1CCN(C(=O)c2ccc(C)cc2)CC1 (stereo not given)	7.8	-4.8	12.9	10.9	4.5	-3.5	.
OCCN1CCN(c2nc(-c3ccccc3)c3cc(Br)ccc3n2)CC1	18.4	31.1	21.9	33.8	20.7	-25.5	.
CC(C)Oc1cc(O)c2c(=O)c(-c3ccc(O)cc3)coc2c1	37.0	34.1	56.9*	14.5	22.0	-16.8	61.3*
Cc1cc(N)n2nc(C)c(-c3ccc(Cl)cc3)c2n1	33.9	33.4*	62.9*	19.9	39.5	-7.1	71.8*
CC(=O)NC(c1ccc(C(C)C)cc1)c1ccc2cccnc2c1O (stereo not given)	9.4	-12.4	58.1*	18.3	-29.7	107.9*	60.1*
COc1cccc(NCc2cc3c(C(C)(C)C)nn(-c4ccccc4)c3[nH]c2=O)c1	36.1	28.1	70.3*	9.6	36.4	44.0	59.3*
c1ccc(-c2ccnc3nc(N4CCN(c5ccccc5)CC4)nn23)cc1	17.0	-1.3	51.4*	15.6	30.1	-89.1	37.0
Cc1nc2ccccc2c2oc(C(=O)NCCCN3CC(C)CC(C)C3)cc12 (stereo not given)	-7.6	15.8	-10.1	12.0	-4.4	17.8	.
FC(F)Oc1ccc(/C=N/n2c(Cc3ccc(Br)cc3)n[nH]c2=S)cc1	29.4	-19.4	51.0*	25.8	31.0	9.7	53.0*
CCN(CC(=O)Nc1c(F)cccc1F)C(=O)c1cc(-c2cccs2)nn1-c1ccccc1	18.6	.	31.0	9.0	8.8	.	.
Cc1ccnc(NC(=O)c2cc(F)c(F)cc2Cl)n1	28.4	4.8	62.2*	0.5	19.9	-17.6	46.8*
O=C(c1cnc(Cl)c(Cl)c1)N1CCC(Cc2ccccc2)CC1	16.1	4.0	-10.4	29.7	8.6	10.5	.
Cc1ccc(/C=N/NC(=O)CN2CCN(S(=O)(=O)c3ccc(Br)cc3)CC2)s1	2.7	4.4	37.7	9.9	6.9	-3.5	.
Cc1cc(O)c(C(=O)/C=C/c2ccccc2)c(=O)o1	29.6	3.9	41.9	6.0	13.1	28.8	.
Cc1nn(C)cc1S(=O)(=O)N1CCN(Cc2cccc(Cl)c2)CC1	27.6	9.4	1.5	14.3	10.6	8.4	.
CN(C)c1ccc(/C=N/NC(=O)c2nnn(-c3nonc3N)c2COc2ccc(F)cc2)cc1	0.4	.	11.5	9.4	12.4	-13.8	.
CCO/N=C1\C(=O)N(c2ccccc2)c2ccccc21	13.6	-10.7	36.7	17.7	1.1	-13.4	.
